# Article PMC7862700, “An all-to-all approach to the identification of sequence-specific readers for epigenetic DNA modifications on cytosine”
# Columns and labels:
# Assay in all cases: DAPPL (digital affinity profiling via proximity ligation, sequencing); 10 mM Tris-HCl pH 7.5, 50 mM NaCl, 1 mM DTT, 4% glycerol, room temperature, 30 min; GST-TFs on glutathione beads, 16-mer random dsDNA library, 0.1% formaldehyde crosslink after washing; high values mean tight binding
# FEV = target: T1, FEV (Homo sapiens, UniProt Q99581 1-238); conditions: protein: recombinant; tags: N-terminal GST; dsDNA, one strand shown
# T1 sequence: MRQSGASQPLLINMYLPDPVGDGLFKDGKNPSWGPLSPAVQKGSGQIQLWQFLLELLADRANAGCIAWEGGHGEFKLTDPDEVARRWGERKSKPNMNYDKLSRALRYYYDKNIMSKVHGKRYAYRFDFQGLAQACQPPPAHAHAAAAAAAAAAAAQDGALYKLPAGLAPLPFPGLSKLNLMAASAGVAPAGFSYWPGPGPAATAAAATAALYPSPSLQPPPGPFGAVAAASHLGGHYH
# How it was run: (§1)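 Beads coated with glutathione captured GST-fused human transcription factors that had been expressed in yeast, and the factors were then given DNA barcodes and pooled with a tag-only sample. The pools were incubated with 200 nmole of a random double-stranded 16-mer DNA library in Tris/NaCl/DTT/glycerol buffer for 30 min at room temperature, washed, crosslinked with 0.1% formaldehyde and proximity-ligated with BsaI/T4 ligase at 37 °C for 1 h. PCR amplification and Illumina NextSeq500 sequencing came last. Binding signal is each hexamer's read frequency for a factor divided by its frequency for the tag-only sample.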
# ETV5 = ETV5 (Homo sapiens, UniProt P41161 1-510); conditions: protein: recombinant; tags: N-terminal GST; dsDNA, one strand shown
# How it was run: as §1
# HSF1 = HSF1 (Homo sapiens, UniProt Q00613 1-529); conditions: protein: recombinant; tags: N-terminal GST; chain copies: 3; dsDNA, one strand shown
# How it was run: as §1
# SPIC = target: T2, SPIC (Homo sapiens, UniProt Q8N5J4 1-248); conditions: protein: recombinant; tags: N-terminal GST; dsDNA, one strand shown
# T2 sequence: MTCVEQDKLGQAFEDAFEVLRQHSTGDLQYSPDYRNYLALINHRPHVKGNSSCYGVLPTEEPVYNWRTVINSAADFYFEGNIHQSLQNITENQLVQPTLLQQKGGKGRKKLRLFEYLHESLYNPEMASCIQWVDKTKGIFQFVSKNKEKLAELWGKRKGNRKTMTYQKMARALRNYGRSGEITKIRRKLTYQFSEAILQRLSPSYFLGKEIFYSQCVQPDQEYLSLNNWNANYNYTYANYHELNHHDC
# How it was run: as §1
# ELF4 = ELF4 (Homo sapiens, UniProt Q99607 1-663); conditions: protein: recombinant; tags: N-terminal GST; dsDNA, one strand shown
# How it was run: as §1
# ELK4 = target: T3, ELK4 (Homo sapiens, UniProt P28324-2 1-405); conditions: protein: recombinant; tags: N-terminal GST; dsDNA, one strand shown
# T3 sequence: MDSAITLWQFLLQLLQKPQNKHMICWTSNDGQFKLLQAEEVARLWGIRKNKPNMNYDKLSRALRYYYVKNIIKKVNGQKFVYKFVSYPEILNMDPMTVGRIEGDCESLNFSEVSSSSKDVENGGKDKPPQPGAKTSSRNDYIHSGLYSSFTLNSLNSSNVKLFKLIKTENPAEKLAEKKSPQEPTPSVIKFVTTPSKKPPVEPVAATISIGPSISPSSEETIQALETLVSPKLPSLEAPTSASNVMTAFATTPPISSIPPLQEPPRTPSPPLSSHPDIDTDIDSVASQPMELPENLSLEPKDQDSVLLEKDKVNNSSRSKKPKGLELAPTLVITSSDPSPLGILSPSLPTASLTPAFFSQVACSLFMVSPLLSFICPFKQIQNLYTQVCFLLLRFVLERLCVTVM
# How it was run: as §1
# ETV2 = target: T4, ETV2 (Homo sapiens, UniProt O00321 1-342); conditions: protein: recombinant; tags: N-terminal GST; dsDNA, one strand shown
# T4 sequence: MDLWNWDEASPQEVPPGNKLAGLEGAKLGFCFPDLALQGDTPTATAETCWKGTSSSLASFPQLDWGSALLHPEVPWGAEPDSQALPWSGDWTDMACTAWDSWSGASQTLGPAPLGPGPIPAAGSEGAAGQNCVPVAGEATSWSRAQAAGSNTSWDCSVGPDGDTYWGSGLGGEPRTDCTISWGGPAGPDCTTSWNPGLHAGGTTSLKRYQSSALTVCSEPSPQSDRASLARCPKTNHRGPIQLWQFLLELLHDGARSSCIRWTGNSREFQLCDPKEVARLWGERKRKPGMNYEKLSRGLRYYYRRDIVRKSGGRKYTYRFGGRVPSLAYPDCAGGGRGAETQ
# How it was run: as §1
# ELF3 = target: T5, ELF3 (Homo sapiens, UniProt P78545 1-371); conditions: protein: recombinant; tags: N-terminal GST; dsDNA, one strand shown
# T5 sequence: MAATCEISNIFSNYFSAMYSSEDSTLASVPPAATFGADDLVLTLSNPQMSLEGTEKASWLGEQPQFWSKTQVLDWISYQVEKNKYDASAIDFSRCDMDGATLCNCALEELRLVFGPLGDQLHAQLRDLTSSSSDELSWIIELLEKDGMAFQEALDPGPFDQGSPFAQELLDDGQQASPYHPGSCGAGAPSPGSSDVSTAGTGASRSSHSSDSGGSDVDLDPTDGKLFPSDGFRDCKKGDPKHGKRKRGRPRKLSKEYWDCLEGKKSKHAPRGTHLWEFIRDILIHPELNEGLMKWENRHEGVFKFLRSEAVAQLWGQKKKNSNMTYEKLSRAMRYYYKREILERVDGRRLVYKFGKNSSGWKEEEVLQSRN
# How it was run: as §1
# CRX = CRX (Homo sapiens, UniProt O43186 1-299); conditions: protein: recombinant; tags: N-terminal GST; dsDNA, one strand shown
# How it was run: as §1
# ETV1 = ETV1 (Homo sapiens, UniProt P50549 1-477); conditions: protein: recombinant; tags: N-terminal GST; dsDNA, one strand shown
# How it was run: as §1
# HSF1, sequence (Q00613 whole entry): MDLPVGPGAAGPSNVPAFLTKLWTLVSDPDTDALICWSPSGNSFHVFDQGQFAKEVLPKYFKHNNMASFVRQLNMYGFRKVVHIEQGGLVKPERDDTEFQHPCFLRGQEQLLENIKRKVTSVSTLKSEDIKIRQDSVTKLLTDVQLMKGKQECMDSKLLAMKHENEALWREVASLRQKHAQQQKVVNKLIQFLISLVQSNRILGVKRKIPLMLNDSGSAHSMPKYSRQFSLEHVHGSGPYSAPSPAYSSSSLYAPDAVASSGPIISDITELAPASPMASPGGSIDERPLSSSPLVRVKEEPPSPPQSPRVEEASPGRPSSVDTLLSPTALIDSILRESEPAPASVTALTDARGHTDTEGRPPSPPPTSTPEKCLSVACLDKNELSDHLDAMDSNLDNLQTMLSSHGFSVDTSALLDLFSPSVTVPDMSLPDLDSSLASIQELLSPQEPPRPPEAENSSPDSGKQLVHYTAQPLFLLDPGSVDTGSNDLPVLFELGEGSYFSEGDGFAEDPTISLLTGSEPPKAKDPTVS
# ELF4, sequence (Q99607 whole entry): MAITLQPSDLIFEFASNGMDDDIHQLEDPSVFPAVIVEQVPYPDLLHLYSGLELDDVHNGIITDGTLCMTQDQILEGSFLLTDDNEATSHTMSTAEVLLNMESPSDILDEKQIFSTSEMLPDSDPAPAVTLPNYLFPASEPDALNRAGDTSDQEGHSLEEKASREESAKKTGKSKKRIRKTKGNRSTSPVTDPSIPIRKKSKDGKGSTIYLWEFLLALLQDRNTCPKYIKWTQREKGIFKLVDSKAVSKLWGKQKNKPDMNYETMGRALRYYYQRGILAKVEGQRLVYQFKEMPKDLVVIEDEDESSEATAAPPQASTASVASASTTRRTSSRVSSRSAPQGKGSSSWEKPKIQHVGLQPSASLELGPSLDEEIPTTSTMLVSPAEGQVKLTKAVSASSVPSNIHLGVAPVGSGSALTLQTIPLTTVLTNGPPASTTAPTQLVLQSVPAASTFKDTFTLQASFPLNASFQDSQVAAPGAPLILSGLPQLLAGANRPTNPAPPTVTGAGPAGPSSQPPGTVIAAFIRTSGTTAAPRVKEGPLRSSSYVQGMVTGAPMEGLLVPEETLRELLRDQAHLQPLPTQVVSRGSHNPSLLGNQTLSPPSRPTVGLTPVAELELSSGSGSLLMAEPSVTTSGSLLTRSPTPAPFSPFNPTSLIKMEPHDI
# ETV1, sequence (P50549 whole entry): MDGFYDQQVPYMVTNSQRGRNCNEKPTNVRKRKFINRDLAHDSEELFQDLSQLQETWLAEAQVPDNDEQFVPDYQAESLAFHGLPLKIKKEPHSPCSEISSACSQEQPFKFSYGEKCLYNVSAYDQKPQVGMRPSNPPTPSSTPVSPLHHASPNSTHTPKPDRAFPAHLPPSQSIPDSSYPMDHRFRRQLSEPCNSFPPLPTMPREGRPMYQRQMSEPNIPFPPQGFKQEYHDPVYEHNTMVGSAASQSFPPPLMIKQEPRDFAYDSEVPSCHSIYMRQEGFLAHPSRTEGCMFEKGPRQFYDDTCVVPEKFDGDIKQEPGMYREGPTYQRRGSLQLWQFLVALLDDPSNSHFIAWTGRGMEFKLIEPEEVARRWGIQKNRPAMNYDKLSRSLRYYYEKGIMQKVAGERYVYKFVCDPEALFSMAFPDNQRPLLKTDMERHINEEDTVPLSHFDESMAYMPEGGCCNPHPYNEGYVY
# CRX, sequence (O43186 whole entry): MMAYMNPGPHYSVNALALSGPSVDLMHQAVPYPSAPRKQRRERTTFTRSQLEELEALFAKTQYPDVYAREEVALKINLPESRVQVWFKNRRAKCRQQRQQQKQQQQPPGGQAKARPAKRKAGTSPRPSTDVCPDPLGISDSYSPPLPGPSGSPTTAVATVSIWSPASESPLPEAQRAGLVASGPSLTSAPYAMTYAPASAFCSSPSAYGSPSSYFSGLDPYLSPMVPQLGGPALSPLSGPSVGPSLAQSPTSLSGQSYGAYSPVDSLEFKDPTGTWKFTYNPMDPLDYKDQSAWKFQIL
# ETV5, sequence (P41161 whole entry): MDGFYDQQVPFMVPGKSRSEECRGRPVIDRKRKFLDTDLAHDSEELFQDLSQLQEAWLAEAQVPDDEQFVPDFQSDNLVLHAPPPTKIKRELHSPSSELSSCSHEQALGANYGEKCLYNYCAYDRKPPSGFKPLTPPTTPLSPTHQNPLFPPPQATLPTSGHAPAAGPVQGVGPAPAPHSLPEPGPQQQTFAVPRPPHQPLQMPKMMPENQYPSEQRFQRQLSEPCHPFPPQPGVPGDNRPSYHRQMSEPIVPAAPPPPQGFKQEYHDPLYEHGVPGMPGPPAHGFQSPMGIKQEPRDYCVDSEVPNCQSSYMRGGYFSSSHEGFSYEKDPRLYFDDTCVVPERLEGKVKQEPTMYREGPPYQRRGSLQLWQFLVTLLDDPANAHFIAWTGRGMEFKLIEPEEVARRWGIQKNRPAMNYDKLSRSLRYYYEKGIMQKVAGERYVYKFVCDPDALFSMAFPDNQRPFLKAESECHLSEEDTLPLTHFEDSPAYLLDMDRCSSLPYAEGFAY
sequence,measurement,setting,value
TTACAA,binding signal,FEV,"1.12 fold enrichment (6-mer frequency, TF over GST control)"
same,binding signal,ETV5,"1.1 fold enrichment (6-mer frequency, TF over GST control)"
same,binding signal,HSF1,"1.31 fold enrichment (6-mer frequency, TF over GST control)"
same,binding signal,SPIC,"1.12 fold enrichment (6-mer frequency, TF over GST control)"
same,binding signal,ELF4,"1.12 fold enrichment (6-mer frequency, TF over GST control)"
same,binding signal,ELK4,"1.24 fold enrichment (6-mer frequency, TF over GST control)"
same,binding signal,ETV2,"1.09 fold enrichment (6-mer frequency, TF over GST control)"
same,binding signal,ELF3,"1.22 fold enrichment (6-mer frequency, TF over GST control)"
same,binding signal,CRX,"1.77 fold enrichment (6-mer frequency, TF over GST control)"
same,binding signal,ETV1,"1.18 fold enrichment (6-mer frequency, TF over GST control)"
